Data from PubChem BioAssay AID1851 (National Center for Advancing Translational Sciences (NCATS), 2009).
Among all 16,000 compounds or so, about 4,000 (25%) were called active. About 26% were inconclusive and are not listed. Only a sample is shown. Unmarked numbers belong to inactive results. Calls come from the whole dose curve; as a rule, active = well fitted curve in the direction sought with a large enough effect; inconclusive = small, poorly fitted or top-dose-only effect, or effect the other way; inactive = no such curve, though single readings can be large or run the other way.

Molecular target: Cytochrome P450 2C9 (Homo sapiens) (UniProt P11712)
Assay: Cytochrome panel assay with activity outcomes
Conditions: recombinant CYP, pro-luciferin dealkylation, luminescence, p450-cyp2c9; series mostly up to 57.1 µM; activity, negative = inhibition: at the top concentration
% is set by controls: 0 for no effect and ±100 for the full control effect.

Chain of Cytochrome P450 2C9 (Homo sapiens) (P11712 whole entry, looked up): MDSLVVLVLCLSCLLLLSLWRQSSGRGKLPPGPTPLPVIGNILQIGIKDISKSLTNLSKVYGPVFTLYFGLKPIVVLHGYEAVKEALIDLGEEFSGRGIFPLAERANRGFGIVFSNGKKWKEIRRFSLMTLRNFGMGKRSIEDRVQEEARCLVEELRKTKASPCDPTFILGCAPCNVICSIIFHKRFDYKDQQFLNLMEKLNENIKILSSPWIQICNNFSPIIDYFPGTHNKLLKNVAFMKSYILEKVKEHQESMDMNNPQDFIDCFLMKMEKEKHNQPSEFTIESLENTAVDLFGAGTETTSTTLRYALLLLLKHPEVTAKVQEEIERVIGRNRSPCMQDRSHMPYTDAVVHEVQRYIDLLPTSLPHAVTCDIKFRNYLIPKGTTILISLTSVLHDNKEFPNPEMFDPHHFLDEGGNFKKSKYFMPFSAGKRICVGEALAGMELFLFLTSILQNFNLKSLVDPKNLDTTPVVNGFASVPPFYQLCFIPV

| SMILES | activity, negative = inhibition | AC50 |
| --- | --- | --- |
| NCCC(=O)O | 6.29% | – |
| C=CCN=C1CC(C)(C)CC(=O)/C1=C(\O)c1ccccc1 | -17.3% | – |
| CCOC(=O)C1C(=O)NC(C)C1c1ccccc1 (stereo not drawn) | -20.7% | – |
| O=C(Oc1ccccc1)N1CCC2(CC1)CN(c1ccncc1)C2 | – | 3.16 µM (active) |
| O=c1[nH]c(SCc2cccc([N+](=O)[O-])c2)nc2nc[nH]c12 | 4.13% [at 11.4 µM] | – |
| N#CC1(Nc2ccc(-c3ccc(NC4(C#N)CCCC4)cc3)cc2)CCCC1 | -5.08% [at 11.4 µM] | – |
| CCC(=O)N1CCN(C(=O)c2ccccc2)CC1 | 7.52% | – |
| CCOC(=O)C1CCCN(C(=O)CCCOc2cc(=O)n(C)c3ccccc23)C1 (stereo not drawn) | 73.9% | – |
| Cc1ccccc1OCCCn1c(=O)sc2ccccc21 | – | 5.01 µM (active) |
| COC(=O)c1cc(NS(=O)(=O)c2ccc(N3CCCCCC3)c([N+](=O)[O-])c2)cc(C(=O)OC)c1 | – | 2.24 µM (active) |
| NC(=O)C1CCN(C(=O)CN2C(=O)c3ccccc3S2(=O)=O)CC1 | 1.61% | – |
| NC(N)=N[C@@H]1C(O)[C@H](N=C(N)N)[C@@H](O)C(O)[C@H]1O (stereo partly drawn) | 13.6% [at 11.4 µM] | – |
| Nc1ccc(C(=O)C[C@H](N)C(=O)O)cc1O | -13.6% [at 11.4 µM] | – |
| O=C(NCCc1c[nH]c2ccccc12)[C@@H]1C[C@H]1[C@@H](NP(=O)(c1ccccc1)c1ccccc1)c1ccccc1 | – | 0.251 µM (active) |
| Cc1ccc(NC(=O)c2ccccc2C(=O)O)cc1C | -16.6% [at 11.4 µM] | – |
| CC(=O)N(CC(O)CN(C(C)=O)c1c(I)c(C(=O)NC[C@@H](O)CO)c(I)c(C(=O)NC[C@@H](O)CO)c1I)c1c(I)c(C(=O)NC[C@@H](O)CO)c(I)c(C(=O)NC[C@@H](O)CO)c1I | 17.2% [at 25.6 µM] | – |
| O=C1CC(c2cccc(F)c2)SC(N(c2ccccc2)c2ccccc2)=N1 (stereo not drawn) | – | 10 µM (active) |
| CC(=O)OC[C@H]1O[C@@H](O/N=C\[C@@H](C)[C@H](OCc2ccccc2)C(C)C)[C@H](OC(C)=O)[C@@H](OC(C)=O)[C@H]1OC(C)=O | 1.31% [at 11.4 µM] | – |
| CC(C)=C[C@H]1[C@@H](C(=O)Oc2ccccc2C(C)C)C1(C)C | -15.1% [at 11.4 µM] | – |
| C[C@@H]1CN2[C@H](c3ccc(Br)cc3)[C@H](C)CC[C@H]2C(=O)O1 | -3.17% [at 11.4 µM] | – |
| Cc1cccc(Nc2cc(Cl)nc(SCC(=O)O)n2)c1C | -23.8% | – |
| Clc1ccccc1CSc1nnc(-c2ccncc2)o1 | – | 0.447 µM (active) |
| CCC1(C)CC(CCNS(=O)(=O)c2ccc(C)cc2)(c2ccc(C)cc2)CCO1 (stereo not drawn) | – | 5.62 µM (active) |
| C[C@@H]1/C=C\CC(=O)OC[C@H](C)C(=O)N[C@@H](C)C(=O)OC1 | 5.57% [at 11.4 µM] | – |

| SMILES | activity, negative = inhibition | AC50 |
| --- | --- | --- |
| O=c1c2ccccc2nc(-c2ccc(Br)cc2)n1Cc1ccccc1 | – | 2.51 µM (active) |
| COC(=O)[C@](C)(N)Cc1ccc(O)cc1 | 20% | – |
| O=c1c(CCc2ccccc2)nc2cnc(Oc3cccc(Cl)c3)nc2n1C[C@H]1CCCO1 | – | 6.31 µM (active) |
| CC(C)NC(=O)N1CCCC2(CCN(C(=O)c3cccc(F)c3)CC2)C1 | 24.4% | – |
| COc1cnc(NS(=O)(=O)c2ccc(N)cc2)nc1 | -9.19% [at 25.6 µM] | – |
| O=C(C1=C(O)C(=O)N(Cc2ccco2)C1c1ccccc1)c1cccs1 (stereo not drawn) | – | 8.91 µM (active) |
| Cn1c(=O)c2[nH]c(-c3ccc(S(=O)(=O)O)cc3)nc2n(C)c1=O | -12.8% | – |
| C[N+]1(C)CCC(OC(=O)C(c2ccccc2)c2ccccc2)CC1 | 16.1% | – |
| CCOC(=O)N1CCN(C(=O)c2ccc3nc(SCc4ccc(F)cc4)n(C)c3c2)CC1 | – | 1.58 µM (active) |
| Cc1ccc(C(=O)c2cn[nH]c2-c2cc(Cl)ccc2O)cc1 | – | 2.24 µM (active) |
| Cn1ncc(Cl)c1C(=O)Nc1cccnc1 | -33.2% | – |
| CN1C(C(=O)Nc2ccccn2)=C(O)c2ccccc2S1(=O)=O | – | 3.98 µM (active) |
| CCOC(=O)c1c(C)c(C)n2c1NC(=O)C2 | -2.03% [at 11.4 µM] | – |
| CCC1(C)Cc2c(sc3nnn(CC(=O)Nc4ccc(C)cc4)c(=O)c23)CO1 (stereo not drawn) | – | 11.2 µM (active) |
| Cc1ccc(-c2c3c(nc4sc(C(N)=O)c(N)c24)CCC3)cc1 | – | 8.91 µM (active) |
| Fc1cccc(NC(=S)NCCCN2CCOCC2)c1 | 1.12% | – |
| CCCn1nc(NC(=O)CC(C)C)c2cc3ccccc3nc21 | – | 2 µM (active) |
| c1ccc(C2CCC(N3CCC(N4CCCCC4)CC3)CC2)cc1 (stereo not drawn) | -7.45% | – |
| CCc1nnc(NC(=O)c2c(C)nn(-c3ccccc3)c2Cl)s1 | – | 8.91 µM (active) |
| CC[n+]1c(/C=C/Nc2ccccc2)oc2ccccc21 | 3.83% | – |
| CC(=O)c1cc(CC=C(C)C)c(O)cc1O | – | 2.51 µM (active) |
| CC(=O)[C@H]([C@@H](c1ccccc1)N1CCOCC1)N1CCOCC1 | -15.9% [at 11.4 µM] | – |
| OC[C@@H]1O[C@H](n2cnc3c(/C=C(\O)c4ccccc4)ncnc32)[C@H](O)[C@@H]1O | 0.392% [at 11.4 µM] | – |
| COc1ccccc1CNc1ccnc(-c2ccccc2OC)n1 | -5.44% [at 2.29 µM] | – |
